This is a sample that favours compounds with a hit; in the whole collection about 6.8% have one here.
T cruzi growth-1: inhibitors of T. cruzi proliferation | AID 624255 | 77,000 compounds, 5.9% hits | T. cruzi beta-gal in NIH3T3, GalScreen luminescence, 90 h | inhibition, % at 8.34 µM;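 active = mean inhibition above about 93%, with at least 55% of replicates each passing it, limit read from the data, passing the limit was not always enough; inconclusive = only one of those two conditions holds; inactive = neither condition holds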
C diff growth: inhibitors of Clostridium difficile growth. growth activity, negative = inhibition, % at 16 µg/mL (by protocol). 86,000 compounds, 0.25% hits. Clostridium difficile clinical isolate growth, OD600, 24 h; hits give low values;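 active = mean growth activity at or below -80% and every replicate also at or below -80%; inconclusive = mean at or below -80% but some replicate above -80%; inactive = mean growth activity above -80%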;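 note: 0% = DMSO wells and -100% = levofloxacin 16 µg/mL wells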
Pf Dd2 inh: P. falciparum Dd2 growth inhibition | activity change, % at 10 µM | 94,000 compounds, 2.3% hits | SYBR Green, 72 h; hits give low values; in the data active = activity change below about -80%; inconclusive = no clear call, values can overlap the other calls
T cruzi growth-2: Trypanosoma cruzi proliferation inhibition | 5,600 compounds, 72% hits | T. cruzi beta-gal in NIH3T3, GalScreen luminescence, 90 h | shares compounds with T cruzi growth-1 | inhibition, % at 8.35 µM;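 active = mean replicate inhibition above about 95% and at least 55% of replicates individually reaching it, limit read from the data; inconclusive = only one of the two criteria is met; inactive = neither criterion is met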
T cruzi growth-3: Trypanosoma cruzi proliferation inhibition. 5,600 compounds, 21% hits. AID 651740. shares compounds with T cruzi growth-1. inhibition, % at 2.09 µM. T. cruzi beta-gal in NIH3T3, GalScreen luminescence, 90 h;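 active = mean inhibition above about 95%, with at least 55% of replicates also reaching it, limit read from the data; inconclusive = meets just one of the two conditions; inactive = meets neither condition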;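 note: plate controls were neutral control median for no effect and positive control median for full effect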
3T3 cytotox: NIH/3T3 (mouse) viability loss; shares compounds with T cruzi growth-1; NIH/3T3 viability, CellTiter-Glo ATP luminescence, 90 h; cytotoxicity (signal decrease), % at 8.35 µM; 5,600 compounds, 14% hits; AID 651742;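 active = mean signal decrease across replicates above about 35% based on untreated-well scatter, with enough replicates individually passing, limit read from the data; inconclusive = no rule stated though some were filed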;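 note: 0% = median of neutral control wells and 100% = median of positive control wells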
3T3 cytotox 2: NIH/3T3 (mouse) viability loss. NIH/3T3 viability, CellTiter-Glo ATP luminescence, 90 h. inhibition, % at 24.9 µM. shares compounds with T cruzi growth-1. 5,600 compounds, 56% hits;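 active = mean loss of cell viability signal at or above a set limit, and enough replicates individually reaching it; inconclusive = meets only the mean limit or only the replicate share; inactive = meets neither condition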;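 note: 0% = median of neutral control wells and 100% = median of positive control wells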
Starred values were filed as active, the others as inactive; ? = inconclusive; / = no result given; + = active, no number.

SMILES	T cruzi growth-1	C diff growth	Pf Dd2 inh	T cruzi growth-2	T cruzi growth-3	3T3 cytotox	3T3 cytotox 2
CCCC#Cc1ccc([C@@H]2[C@@H](CO)N(C(=O)C3CCCCC3)[C@H]2C#N)cc1	89	1	-34	/	/	/	/
C[C@@H]1CN([C@H](C)CO)C(=O)Cc2cc(NS(=O)(=O)c3ccc(F)cc3)ccc2O[C@@H]1CN(C)S(=O)(=O)c1cccs1	59	11	-26	/	/	/	/
CO[C@@H]1CN(C)C(=O)c2cc(NC(=O)Nc3ccccc3F)ccc2OC[C@@H](C)N(CC2CC2)C[C@@H]1C	-14	/	4	/	/	/	/
COCC#Cc1cnc2c(c1)C(=O)N([C@H](C)CO)C[C@@H](C)[C@@H](CN(C)C(=O)c1cnccn1)O2	47	-8	5	/	/	/	/
Cc1ccc(-c2ccc3c(c2)O[C@@H](CN(C)Cc2cncnc2)[C@H](C)CN([C@H](C)CO)S3(=O)=O)cc1	/	0	-2	/	/	/	/
COC(=O)C[C@@H]1CC[C@H]2[C@@H](COc3ccc(NS(=O)(=O)c4ccc(F)cc4)cc3C(=O)N2C)O1	25	-6	-7	/	/	/	/
Cc1ccc(S(=O)(=O)N(C)C[C@@H]2OCCCC[C@@H](C)Oc3ccc(NC(=O)Nc4ccc(F)cc4)cc3C(=O)N([C@@H](C)CO)C[C@H]2C)cc1	/	/	-59	/	/	/	/
C[C@@H]1CCCCO[C@H](CN(C)Cc2ccc3c(c2)OCO3)[C@H](C)CN([C@@H](C)CO)C(=O)c2cc(NC(=O)Nc3cccc4ccccc34)ccc2O1	116*	20	-78	92	103*	24	103*
C[C@H](CO)N1C[C@H](C)[C@H](CN(C)Cc2ccc3c(c2)OCO3)Oc2ccc(NC(=O)CCCCCC(=O)Nc3ccccc3N)cc2C1=O	/	-4	-76	/	/	/	/
Cc1ccc(-c2ccc3c(c2)O[C@H](CN(C)C(=O)C2CCC2)[C@H](C)CN([C@@H](C)CO)S3(=O)=O)cc1	121*	11	-50	83	73	41*	78*
COc1ccc(-c2ccccc2[C@@H]2[C@@H](CO)N(C(=O)NC3CCCC3)[C@H]2C#N)cc1	/	2	-20	/	/	/	/
CO[C@H]1CN(C)C(=O)c2ccc(NC(=O)Nc3ccc(C(F)(F)F)cc3)cc2OC[C@H](C)NC[C@@H]1C	/	7	-25	/	/	/	/
O=C(NCC(F)(F)F)[C@@H]1[C@@H](CO)[C@@H]2Cn3c(ccc(-c4ccncc4)c3=O)[C@@H]2N1Cc1ccncc1	3	0	/	/	/	/	/
CC(C)CC#Cc1ccc([C@@H]2[C@@H](CO)N3C(=O)CN(C(=O)CN4CCOCC4)C[C@@H]23)cc1	/	-21	-2	/	/	/	/
C[C@H](CO)N1C[C@H](C)[C@H](CN(C)Cc2ccccc2)Oc2ccc(NC(=O)Nc3cccc4ccccc34)cc2C1=O	-13	2	16	/	/	/	/
C[C@@H]1CN([C@@H](C)CO)C(=O)c2cc(-c3cccc(F)c3)cnc2O[C@@H]1CN(C)Cc1cccnc1	41	-6	16	/	/	/	/
CCCC#Cc1ccc2c(c1)O[C@@H](CN(C)C(=O)c1ccccc1)[C@H](C)CN([C@@H](C)CO)S2(=O)=O	96*	6	-58	102*	73	32	62*
CNC[C@@H]1OCCCC[C@@H](C)Oc2ccc(NC(=O)Nc3ccc(C(F)(F)F)cc3)cc2C(=O)N([C@@H](C)CO)C[C@@H]1C	9	9	3	/	/	/	/
CCS(=O)(=O)N1[C@@H](CO)[C@@H](c2ccccc2)C12CN(C(=O)C1CC1)C2	/	-9	-17	/	/	/	/
CC(C)CC#Cc1ccc2c(c1)O[C@H](CN(C)Cc1ccccc1)[C@@H](C)CN([C@@H](C)CO)S2(=O)=O	123*	15	-48	100*	114*	-5	104*
CO[C@H]1CN(C)C(=O)c2ccc(NC(=O)C3CC3)cc2OC[C@@H](C)N(C(=O)c2cnccn2)C[C@@H]1C	/	-5	36	/	/	/	/
COc1cccc(NC(=O)N(C)C[C@H]2Oc3cc(C#Cc4ccc(F)cc4)ccc3S(=O)(=O)N([C@@H](C)CO)C[C@H]2C)c1	116*	6	-49	89	102*	4	26
C[C@H](CO)N1C[C@H](C)[C@@H](CN(C)Cc2ccc(-c3ccccc3)cc2)Oc2c(NC(=O)C3CCOCC3)cccc2C1=O	45	21	-32	/	/	/	/
Cc1noc(C)c1S(=O)(=O)Nc1ccc2c(c1)C(=O)N([C@@H](C)CO)C[C@@H](C)[C@H](CN(C)C(=O)C1CCCCC1)OCCCC[C@@H](C)O2	93	-2	1	/	/	/	/
C[C@@H]1CCCCO[C@H](CN(C)S(=O)(=O)c2ccccc2)[C@H](C)CN([C@H](C)CO)C(=O)c2cc(NS(=O)(=O)c3ccc(Cl)cc3)ccc2O1	117*	-7	-36	100*	102*	17	4
SMILES	T cruzi growth-1	C diff growth	Pf Dd2 inh	T cruzi growth-2	T cruzi growth-3	3T3 cytotox	3T3 cytotox 2
C[C@@H]1CN([C@@H](C)CO)S(=O)(=O)c2ccc(-c3ccccc3F)cc2O[C@@H]1CN(C)Cc1cncnc1	64	-10	5	/	/	/	/
C[C@H]1CCCCO[C@H](CN(C)C(=O)Nc2ccc(F)cc2)[C@@H](C)CN([C@@H](C)CO)C(=O)c2cc(NS(=O)(=O)c3ccc(F)cc3)ccc2O1	57	-2	-69	/	/	/	/
C[C@H]1CN([C@@H](C)CO)C(=O)c2cc(NS(=O)(=O)c3cccs3)ccc2O[C@H]1CN(C)Cc1ccc2c(c1)OCO2	0	/	29	/	/	/	/
C[C@@H]1CN([C@H](C)CO)S(=O)(=O)c2ccc(C#CCN(C)C)cc2O[C@H]1CN(C)Cc1ccccc1F	110*	-4	-67	106*	87	61*	106*
COc1cccc(S(=O)(=O)N(C)C[C@@H]2Oc3cc(C#CCN(C)C)ccc3S(=O)(=O)N([C@H](C)CO)C[C@H]2C)c1	?	-3	-75	/	/	/	/
C[C@@H]1CN([C@@H](C)CO)S(=O)(=O)c2ccc(-c3ccccc3F)cc2O[C@H]1CN(C)C	114*	4	-18	54	17	23	77*
C[C@H](NC(=O)C[C@H]1C[C@@H]2c3cc(NS(C)(=O)=O)ccc3O[C@@H]2[C@@H](CO)O1)c1ccccc1	/	-3	1	/	/	/	/
CC(C)NC(=O)Nc1ccc2c(c1)C(=O)N([C@H](C)CO)C[C@@H](C)[C@@H](CN(C)C(=O)Nc1ccc(C(F)(F)F)cc1)OCCCC[C@@H](C)O2	105*	45	-73	104*	92	12	20
COc1ccccc1NC(=O)N1CCCCN2[C@H](CO)[C@@H](c3ccc(C#CC4CCCC4)cc3)[C@@H]2C1	102*	30	-15	98*	68	26	105*
